Laboratory results published in paper PMC5540273 (PLoS ONE, 2017).

Key:
Settings in all cases: concentration: 1 μM, replicates: in singlicate; n = 1
PCTK2 = system: T1, PCTK2
T1 construct: gene CDK17

PCTK3 = system: T2, PCTK3
T2 construct: gene CDK18

PDGFRA = system: PDGFRA
PDGFRB = system: PDGFRB
PDPK1 = system: PDPK1
PFTAIRE2 = system: PFTAIRE2
PFTK1 = system: T3, PFTK1
T3 construct: gene CDK14

PHKG1 = system: PHKG1
PHKG2 = system: PHKG2
PIK3C2B = system: PIK3C2B
PIK3C2G = system: PIK3C2G
PIK3CA = system: PIK3CA
PIK3CB = system: PIK3CB
PIK3CD = system: PIK3CD
PIK3CG = system: PIK3CG
PIK4CB = system: T4, PIK4CB
T4 construct: gene PI4KB

PIKFYVE = system: PIKFYVE
PIM1 = system: PIM1
PIM2 = system: PIM2
PIM3 = system: PIM3
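Further: KINOMEscan kinase panel screen.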

Structure (SMILES) | %Inh (PCTK2) | %Inh (PCTK3) | %Inh (PDGFRA) | %Inh (PDGFRB) | %Inh (PDPK1) | %Inh (PFTAIRE2) | %Inh (PFTK1) | %Inh (PHKG1) | %Inh (PHKG2) | %Inh (PIK3C2B) | %Inh (PIK3C2G) | %Inh (PIK3CA) | %Inh (PIK3CB) | %Inh (PIK3CD) | %Inh (PIK3CG) | %Inh (PIK4CB) | %Inh (PIKFYVE) | %Inh (PIM1) | %Inh (PIM2) | %Inh (PIM3)
COc1ccc(C)c(Nc2ccnc(Nc3ccc(-c4cnc[nH]4)cc3)n2)c1.Cl [GW784041] | 10% | 2% | 0% | 76% | 0% | 0% | 0% | 0% | 8% | 0% | 11% | 0% | 0% | 0% | 11% | 58% | 0% | 0% | 9% | 0%
Cl.N#CCc1ccc(Nc2nccc(Nc3ccc(Oc4ccccc4)cc3)n2)cc1 [GW639905] | 0% | 8% | 31% | 99.6% | 17% | 4% | 0% | 0% | 0% | 0% | 7% | 0% | 0% | 0% | 0% | 0% | 13% | 0% | 0% | 0%
O=C(Nc1c(F)cccc1F)c1cc(C(=O)c2ccccc2F)c[nH]1 [GSK1326180] | 0% | 0% | 0% | 14% | 0% | 10% | 20% | 0% | 0% | 0% | 0% | 0% | 0% | 0% | 0% | 0% | 0% | 0% | 0% | 0%
O=C1NC(=O)C(c2ccccc2Cl)=C1Nc1cccc(Cl)c1 [SB-342409] | 0% | 31% | 0% | 13% | 13% | 21% | 13% | 0% | 0% | 0% | 0% | 0% | 0% | 0% | 0% | 0% | 0% | 0% | 0% | 0%
Cl.Cl.NCC(NC(=O)c1cc(-c2cccnc2)c(-c2ccnc3[nH]ccc23)s1)c1ccccc1 (centres unmarked) [GSK1323434] | 14% | 0% | 0% | 28% | 26% | 29% | 28% | 7% | 2% | 0% | 0% | 0% | 0% | 2% | 0% | 0% | 59% | 16% | 0% | 0%
COc1cccc(NC(=O)NCCNc2ccnc(Nc3ccc(F)cc3)n2)c1 [GSK1379879] | 0% | 0% | 0% | 53% | 0% | 6% | 18% | 0% | 0% | 0% | 10% | 0% | 0% | 0% | 0% | 0% | 8% | 13% | 0% | 0%
COC(=O)Nc1nc2ccc(Oc3ccc(CC(=O)Nc4cc(C(F)(F)F)ccc4F)cc3)cc2[nH]1 [GW680903] | 0% | 30% | 98.5% | 100% | 0% | 0% | 14% | 0% | 0% | 0% | 0% | 0% | 0% | 0% | 0% | 0% | 5% | 19% | 0% | 0%
Nc1ncc(-c2cn[nH]c2)c2scc(-c3ccc4c(c3)CCN4C(=O)Cc3ccccc3)c12 [GSK2593067] | 0% | 29% | 96% | 100% | 65% | 0% | 0% | 0% | 0% | 0% | 0% | 0% | 0% | 5% | 0% | 25% | 0% | 0% | 0% | 0%
CNc1nccc(-c2ccc3c(N)n[nH]c3c2)n1 [GSK2206003] | 19% | 18% | 13% | 77% | 62% | 16% | 10% | 6% | 43% | 0% | 1% | 0% | 0% | 0% | 17% | 0% | 0% | 18% | 0% | 13%
Cn1cc(-c2cnc(N)c3c(-c4ccc5c(c4)CCN5C(=O)Cc4ccccc4)csc23)cn1 [GSK2593074] | 0% | 6% | 98.2% | 100% | 56% | 0% | 0% | 6% | 14% | 13% | 35% | 8% | 0% | 0% | 3% | 100% | 0% | 0% | 15% | 1%
